This note sets out measurements from PubChem BioAssay (NCATS).

Assay [1] can be described thus: qHTS assay to identify small molecule inhibitors of chordoma cells - UCH-1 (AID 1259355). Further: nearly all actives have a fitted effect of over 55% in size. An outline of the steps: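 A 48hr growth-inhibition format: each drug tested at 15 concentrations together with added auranofin, camptothecin, doxorubicin, rubitecan and topotecan, with cell viability quantified as CellTiter-Glo luminescence.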
A general note: In qHTS, concentration-response curves come from the screen itself.

Assay [2] can be described thus: qHTS assay to identify small molecule inhibitors of chordoma cells - UCH-2 (AID 1259356). Further: series mostly up to about 46 µM.
Assay [3] in a line: P-glycoprotein substrates identified in KB-8-5-11 adenocarcinoma cell line, qHTS therapeutic library screen (AID 1346987). Further: series mostly up to about 44 µM; nearly all actives have a fitted effect of over 65% in size. A digest of the protocol: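 Human cervical adenocarcinoma KB-8-5-11 cells, selected in colchicine to over-express P-gp and assayed without it, were exposed for 72 h to titrated compounds. An ATP-based luminescent viability signal gave AC50.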
The nature of assay [4]: Natriuretic polypeptide receptor (hNpr1) antagonism - Pilot counterscreen GloSensor control cell line (AID 1347045; calls by dose curve; further: series mostly up to about 38 µM). A digest of the protocol: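 The SNP-driven cGMP luminescence signal (50 uM, 20 min, room temperature) was measured in GloSensor HEK293 control cells. Compounds were tested as a LOPAC titration series and preincubated for 30-50 min.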
In general terms: A counterscreen serves to expose hits that act by an unwanted route or on another target.

In assay [5] the target is Atrial natriuretic peptide receptor 1 (Homo sapiens) (UniProt P16066). Nature of the assay: Natriuretic polypeptide receptor (hNpr1) antagonism - Pilot screen (AID 1347049; calls by dose curve;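 further: HEK293 cells with hNpr1 and GloSensor cGMP luciferase stimulated by 0.1 nM hNppA; agonist-evoked cGMP luminescence read 20 min after hNppA addition; series mostly up to about 58 µM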). An outline of the steps: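 Cells expressing receptor plus cGMP biosensor are seeded and incubated overnight at 37C, then loaded with GloSensor reagent (2% final) at room temperature for 2 h. Library compounds go on for 30 min. A pre-read precedes agonist (hNppA, 0.1 nM final) and a 20-min readout.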
Chain of Atrial natriuretic peptide receptor 1 (Homo sapiens) (P16066 whole entry, looked up): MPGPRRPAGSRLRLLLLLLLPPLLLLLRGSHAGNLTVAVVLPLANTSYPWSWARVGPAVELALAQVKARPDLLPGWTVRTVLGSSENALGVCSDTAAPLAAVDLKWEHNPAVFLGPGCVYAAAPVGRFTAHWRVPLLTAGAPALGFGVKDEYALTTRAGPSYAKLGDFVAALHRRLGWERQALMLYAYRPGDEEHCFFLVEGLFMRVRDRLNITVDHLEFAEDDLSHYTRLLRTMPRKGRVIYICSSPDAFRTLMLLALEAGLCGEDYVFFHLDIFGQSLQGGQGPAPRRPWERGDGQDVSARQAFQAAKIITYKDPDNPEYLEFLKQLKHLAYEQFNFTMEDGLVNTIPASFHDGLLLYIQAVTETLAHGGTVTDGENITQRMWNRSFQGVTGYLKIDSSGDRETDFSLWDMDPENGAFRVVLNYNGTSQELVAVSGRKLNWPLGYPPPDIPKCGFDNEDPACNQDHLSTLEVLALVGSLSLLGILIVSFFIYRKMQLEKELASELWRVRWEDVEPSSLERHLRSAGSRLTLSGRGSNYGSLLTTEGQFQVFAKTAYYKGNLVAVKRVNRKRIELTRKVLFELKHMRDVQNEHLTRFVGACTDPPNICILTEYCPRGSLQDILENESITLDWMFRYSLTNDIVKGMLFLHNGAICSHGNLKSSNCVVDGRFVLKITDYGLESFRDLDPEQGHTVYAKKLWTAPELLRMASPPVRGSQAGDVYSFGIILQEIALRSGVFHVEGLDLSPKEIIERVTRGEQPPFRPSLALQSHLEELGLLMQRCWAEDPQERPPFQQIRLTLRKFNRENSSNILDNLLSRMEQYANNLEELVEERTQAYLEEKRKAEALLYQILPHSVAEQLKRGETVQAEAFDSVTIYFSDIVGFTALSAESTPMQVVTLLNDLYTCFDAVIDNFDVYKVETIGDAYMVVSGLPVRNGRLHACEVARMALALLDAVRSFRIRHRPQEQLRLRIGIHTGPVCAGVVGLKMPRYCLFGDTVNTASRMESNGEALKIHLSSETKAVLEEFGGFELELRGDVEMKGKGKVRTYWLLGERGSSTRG

The target in assay [6] is Atrial natriuretic peptide receptor 2 (Homo sapiens) (UniProt P20594). Nature of the assay: Natriuretic polypeptide receptor (hNpr2) antagonism - Pilot subtype selectivity assay (AID 1347050; calls by dose curve). A digest of the protocol: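 Read-out: GloSensor luminescence (CCD imager), baseline vs post-stimulation. HEK293 cells expressing hNpr2; compounds pre-incubated 30-50 min at ambient temperature; hNppC 1 nM final, 20 min.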
Chain of Atrial natriuretic peptide receptor 2 (Homo sapiens) (P20594 whole entry, looked up): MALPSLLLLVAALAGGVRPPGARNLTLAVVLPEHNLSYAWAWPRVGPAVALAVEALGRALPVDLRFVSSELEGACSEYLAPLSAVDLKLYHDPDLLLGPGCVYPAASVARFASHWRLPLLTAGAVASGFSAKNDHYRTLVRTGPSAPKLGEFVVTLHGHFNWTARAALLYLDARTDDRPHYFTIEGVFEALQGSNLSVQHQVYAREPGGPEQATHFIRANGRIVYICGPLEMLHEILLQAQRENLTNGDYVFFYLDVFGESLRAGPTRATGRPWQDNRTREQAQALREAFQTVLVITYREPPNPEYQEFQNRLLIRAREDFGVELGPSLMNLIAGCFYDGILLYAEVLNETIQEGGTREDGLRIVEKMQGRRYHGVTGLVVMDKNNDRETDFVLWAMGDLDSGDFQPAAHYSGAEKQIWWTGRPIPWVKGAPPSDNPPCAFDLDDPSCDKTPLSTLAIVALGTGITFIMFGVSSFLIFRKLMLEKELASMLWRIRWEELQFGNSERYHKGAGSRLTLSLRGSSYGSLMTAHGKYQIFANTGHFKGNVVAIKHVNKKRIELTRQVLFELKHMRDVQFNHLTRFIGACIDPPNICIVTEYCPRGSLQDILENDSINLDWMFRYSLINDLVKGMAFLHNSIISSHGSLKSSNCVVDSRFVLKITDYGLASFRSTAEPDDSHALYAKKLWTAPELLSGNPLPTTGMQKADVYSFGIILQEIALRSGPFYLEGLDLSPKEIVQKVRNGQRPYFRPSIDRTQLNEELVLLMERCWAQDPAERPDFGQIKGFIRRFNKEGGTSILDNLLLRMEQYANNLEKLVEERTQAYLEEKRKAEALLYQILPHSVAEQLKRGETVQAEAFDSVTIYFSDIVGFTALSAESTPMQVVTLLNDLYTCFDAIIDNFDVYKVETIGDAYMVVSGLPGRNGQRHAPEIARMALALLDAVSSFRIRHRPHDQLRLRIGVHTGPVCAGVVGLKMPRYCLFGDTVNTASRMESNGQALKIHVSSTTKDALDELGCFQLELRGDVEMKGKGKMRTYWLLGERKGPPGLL

Assay [7] is described as follows: NS1 protein of Zika virus - qHTS assay to identify small molecule inhibitors in human HEK 293 cells (AID 1347053). Further: series mostly up to about 46 µM; nearly all actives have a fitted effect of over 55% in size. A digest of the protocol: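 Compound-treated (1 h pre-infection) HEK 293 cells infected with ZIKV MR766, MOI = 0.5; after 24 h at 37 C, NS1 read by TR-FRET; data normalized to uninfected and infected controls.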
For assay [8], the target named is T1, Tyrosine-protein phosphatase non-receptor type substrate 1 (Homo sapiens) + Leukocyte surface antigen CD47 (Homo sapiens) (UniProt P78324+Q08722). Description: CD47-SIRPalpha protein protein interaction - LANCE assay qHTS validation (AID 1347057; active means well fitted curve in the direction sought with a large enough effect in the signal ratio, with a control signal flat, not every such curve was filed as active; the % refers to the signal ratio; further: series mostly up to about 38 µM). A digest of the protocol: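 Inhibition of soluble CD47/SIRPalpha ectodomain association by titrated compounds, measured as 665/615 nm time-resolved FRET ratio after sequential 30 min room-temperature incubations.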
T1 sequence (P78324 whole entry, looked up, the tested form may be a part): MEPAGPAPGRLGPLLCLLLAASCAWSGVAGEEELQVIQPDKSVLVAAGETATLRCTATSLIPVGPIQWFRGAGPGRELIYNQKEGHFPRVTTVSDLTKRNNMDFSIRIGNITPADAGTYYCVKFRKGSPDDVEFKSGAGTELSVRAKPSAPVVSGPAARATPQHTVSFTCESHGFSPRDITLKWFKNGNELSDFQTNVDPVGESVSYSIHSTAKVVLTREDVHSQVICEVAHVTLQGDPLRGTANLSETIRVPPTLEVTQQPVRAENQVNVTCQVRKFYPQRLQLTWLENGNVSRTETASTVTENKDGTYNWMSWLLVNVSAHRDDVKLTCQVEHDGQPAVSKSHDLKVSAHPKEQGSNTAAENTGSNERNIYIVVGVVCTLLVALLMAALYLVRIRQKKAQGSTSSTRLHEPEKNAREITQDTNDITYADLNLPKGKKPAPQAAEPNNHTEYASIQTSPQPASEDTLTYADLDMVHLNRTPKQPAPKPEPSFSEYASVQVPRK
T1 sequence (Q08722 whole entry, looked up, the tested form may be a part): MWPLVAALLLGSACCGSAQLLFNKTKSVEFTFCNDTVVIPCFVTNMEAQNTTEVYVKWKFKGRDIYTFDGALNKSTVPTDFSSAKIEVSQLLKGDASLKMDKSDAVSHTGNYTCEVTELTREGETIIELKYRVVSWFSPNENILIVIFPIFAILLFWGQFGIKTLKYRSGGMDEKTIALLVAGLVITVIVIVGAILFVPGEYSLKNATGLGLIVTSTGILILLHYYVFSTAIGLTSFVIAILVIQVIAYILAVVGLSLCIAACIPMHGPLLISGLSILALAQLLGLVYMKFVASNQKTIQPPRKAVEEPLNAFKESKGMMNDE

Assay [9] deals with Parathyroid hormone/parathyroid hormone-related peptide receptor (Homo sapiens) (UniProt Q03431). Description: qHTS for PTHR1 Agonists: Optimization Screen against the NCGC LOPAC library (AID 1347079).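 Further: GloSensor cAMP luminescence in HEK-293 GP2 cells expressing human PTHR1 with IBMX.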 A digest of the protocol:
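Signal increase flags agonism. GP2 cells, derived from HEK-293, express human PTHR1 and a GloSensor cAMP construct.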

A short description of assay [10]: qHTS of pediatric cancer cell lines to identify multiple opportunities for drug repurposing: Primary screen for TC32 cells (AID 1347089). Further: nearly all actives have a fitted effect of over 60% in size. A digest of the protocol:
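In the primary qHTS, MIPE compounds were tested at 11 concentrations (0.78 nM to 46 µM) and NPC compounds at 8 (0.59 nM to 46 µM) on TC32 cells for 48 h. CellTiter-Glo luminescence gave viability.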

Assay [11] in a line: qHTS of pediatric cancer cell lines to identify multiple opportunities for drug repurposing: Primary screen for DAOY cells (AID 1347090). Further: series mostly up to about 46 µM; nearly all actives have a fitted effect of over 55% in size. An outline of the steps: (§1)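 Eight- or eleven-point concentration series, 48 h treatment at 37 degrees C in growth media; readout CellTiter-Glo luminescence. Potency and efficacy were taken from the concentration-response curves.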
The nature of assay [12]: qHTS of pediatric cancer cell lines to identify multiple opportunities for drug repurposing: Primary screen for SJ-GBM2 cells (AID 1347091). A digest of the protocol:
as §1

Assay [13] in a line: qHTS of pediatric cancer cell lines to identify multiple opportunities for drug repurposing: Primary screen for A673 cells (AID 1347092). Further: nearly all actives have a fitted effect of over 45% in size. Further: potency means the concentration at half of the fitted maximal effect. An outline of the steps: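 48 h compound exposure, A673, 500-1,000 cells/well, 37 degrees C/5% CO2. MIPE: 11-point, 0.78 nM-46 µM; NPC: 8-point, 0.59 nM-46 µM (final). Readout CellTiter-Glo luminescence after 15 min RT.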
For assay [14], the target named is T1, Tyrosine-protein phosphatase non-receptor type substrate 1 (Homo sapiens) + Leukocyte surface antigen CD47 (Homo sapiens). Description: CD47-SIRPalpha protein protein interaction - HTRF assay qHTS validation (AID 1347058; active means well fitted curve in the direction sought with a large enough effect in the signal ratio, not every such curve was filed as active; the % refers to the signal ratio; further: series mostly up to about 38 µM). An outline of the steps: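 Soluble extracellular domains (6His-CD47, Avi-tag-biotinylated SIRPalpha) in PBS pH 7.4 with 0.05% IGEPAL CA-630. Compounds were preincubated 30 min at RT with CD47 and anti-His-Eu, then SIRPalpha and SAV-XL665 were added. TR-FRET 665/615 ratio.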
(In general: TR-FRET usually uses a lanthanide donor and a delayed reading to cut background.)

Assay [15] has the same target. Description: CD47-SIRPalpha protein protein interaction - Alpha assay qHTS validation (AID 1347059).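 Further: bead proximity luminescence from CD47 binding SIRPalpha after compound preincubation with SIRPalpha.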 A digest of the protocol:
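In PBS (pH 7.4) with 0.05% IGEPAL CA-630, compound is preincubated with biotin-Avi-SIRPalpha ectodomain before His-CD47 ectodomain and affinity beads are added. Light-protected room-temperature incubations; AlphaScreen readout.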

The structures appear in SMILES notation. A number with no mark means an inactive call. Inconclusive results are not listed. Activity calls are given as the source filed them. Unless noted, the call rests on the fitted dose curve; in most records, active means well fitted curve in the direction sought with a large enough effect; inconclusive means small, poorly fitted or top-dose-only effect, or another doubt; inactive means no such curve, though single readings can be large; an effect the other way counts as inactive or inconclusive.

Chain of Parathyroid hormone/parathyroid hormone-related peptide receptor (Homo sapiens) (Q03431 whole entry, looked up): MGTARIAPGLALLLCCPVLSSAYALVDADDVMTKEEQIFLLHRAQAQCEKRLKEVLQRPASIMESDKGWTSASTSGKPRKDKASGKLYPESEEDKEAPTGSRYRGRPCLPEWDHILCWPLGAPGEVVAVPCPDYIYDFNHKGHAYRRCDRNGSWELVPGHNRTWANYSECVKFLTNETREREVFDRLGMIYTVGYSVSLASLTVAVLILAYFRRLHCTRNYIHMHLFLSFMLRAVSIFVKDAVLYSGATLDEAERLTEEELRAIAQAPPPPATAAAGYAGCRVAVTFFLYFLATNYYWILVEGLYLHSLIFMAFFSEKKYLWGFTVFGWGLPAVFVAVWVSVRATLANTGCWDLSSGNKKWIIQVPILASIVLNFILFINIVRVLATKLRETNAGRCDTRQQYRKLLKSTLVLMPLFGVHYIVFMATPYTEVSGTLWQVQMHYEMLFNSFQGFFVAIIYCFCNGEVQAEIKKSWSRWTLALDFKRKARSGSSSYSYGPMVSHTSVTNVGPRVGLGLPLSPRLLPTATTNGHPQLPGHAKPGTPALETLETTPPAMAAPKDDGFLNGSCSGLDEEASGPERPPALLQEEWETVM

With `NC(=O)c1cn(Cc2c(F)cccc2F)nn1`, the Potency entry in assay [1], in assay [2], in [3], in [4], in assay [5] and in assay [6] was “inactive” in each case. Further, the Potency result in [10], in [11], in assay [12] and in assay [13] was “inactive” each time. Moreover, the compound was called inactive in assay [7], in [8] and in assay [9].

As to `C#CCN(C)CCCOc1ccc(Cl)cc1Cl`, the Potency entry in [2], in [5], in [6], in [15], in [10] and in assay [12] was “inactive” throughout. The Potency entry in assay [13] is “inactive”. Moreover, the compound was called inactive in assay [7], in [8], in assay [14] and in assay [9].

For `CN=C(NC#N)NCCSCc1nc[nH]c1C`, the Potency result in assay [2], in assay [3], in [4], in [5], in assay [6] and in assay [15] was “inactive” in each case. Also, the Potency entry in [10], in assay [11], in assay [12] and in assay [13] was “inactive” in each case. The outcome in [7], in [8], in assay [14] and in [9] was inactive.

For the compound `CN(C)CC/C=C1\c2ccccc2COc2ccccc21`, the Potency entry in [2], in [4], in [5], in [6], in assay [10] and in assay [11] was “inactive” each time. Moreover, the Potency entry in assay [12] was “inactive”. Further, the result in [7], in assay [8] and in [9] was inactive.

As for `O=C(O)CP(=O)(O)O`, the Potency entry in assay [1], in [2], in [3], in assay [4], in assay [5] and in assay [6] was “inactive” throughout. The Potency result in [15], in [10], in assay [12] and in assay [13] was “inactive” throughout. The outcome in [7], in [8] and in assay [9] was inactive.

Take `Cc1scc2c1N(C(=O)CN1CCN(C)CC1)c1ccccc1NC2=O`: the Potency result in [2], in assay [3], in assay [5], in assay [6], in assay [15] and in assay [10] was “inactive” each time. Moreover, the Potency entry in assay [11], in assay [12] and in assay [13] was “inactive” in each case. Besides, the outcome in assay [7], in assay [8] and in [9] was inactive.

Take `NC(=O)N1c2ccccc2C=Cc2ccccc21`: the Potency entry in assay [2], in assay [3], in assay [5], in assay [6], in [15] and in assay [10] was “inactive” each time. Further, the Potency entry in assay [11], in [12] and in assay [13] was “inactive” throughout. Also, the compound was called inactive in [7], in assay [8] and in assay [9].

With `CCCCCCCC/C=C\CCCCCCCC(=O)NCc1ccc(O)c(OC)c1`, the Potency entry in assay [1], in assay [2], in assay [3], in [4], in assay [5] and in assay [6] was “inactive” throughout. Also, the Potency entry in assay [15] and in [10] was “inactive” throughout. Further, the result in assay [7], in assay [8] and in assay [9] was inactive. The Potency in [13] was 2660 nM (active).

As for `O=C(CCNNC(=O)c1ccncc1)NCc1ccccc1`, the Potency entry in assay [2], in assay [3], in [5], in [6], in assay [15] and in assay [10] was “inactive” in each case. Further, the Potency entry in assay [11], in [12] and in [13] was “inactive” each time. For the same compound, the result in [7], in assay [8], in [14] and in assay [9] was inactive.

For the compound `CC(=O)OCC1=C(C(=O)O)N2C(=O)[C@@H](NC(=O)Cc3cccs3)[C@H]2SC1`, the Potency entry in assay [2], in [3], in [4], in assay [5], in assay [6] and in assay [15] was “inactive” each time. Further, the Potency result in [10], in assay [11], in assay [12] and in assay [13] was “inactive” each time. The outcome in [7], in assay [8], in assay [14] and in assay [9] was inactive.

As to `Cc1ccc(S(=O)(=O)NC(=O)NN2CCCCCC2)cc1`, the Potency result in assay [2], in [3], in assay [4], in assay [5], in [6] and in assay [15] was “inactive” throughout. In addition, the Potency result in [10], in [11], in assay [12] and in assay [13] was “inactive” in each case. Also, the outcome in assay [7], in assay [8], in assay [14] and in assay [9] was inactive.

Regarding `N[C@@H](COP(=O)(O)O)C(=O)O`, the Potency entry in assay [2], in assay [3], in assay [4], in assay [5], in assay [6] and in [10] was “inactive” in each case. Besides, the Potency entry in assay [12] and in assay [13] was “inactive” in each case. Also, the call in [7], in [8], in assay [14] and in assay [9] was inactive.
